Assay [1] is described as follows: SU-DIPG-VI glioma cell viability, MIPE4.0 library, CellTiter-Glo luminescence, qHTS (AID 1347066; cut-off not given, nearly all actives have AC50 up to about 30 µM;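 also: cells exposed to compound for 48 hours before readout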). Conditions: CellTiter-Glo ATP luminescence.
Assay [2] is described as follows: SU-DIPG-XXV glioma cell viability, MIPE5.0 library, qHTS (AID 1347068; cut-off not given, nearly all actives have IC50 up to about 30 µM). A general note: qHTS replaces the single test concentration by a dilution series.
Assay [3] is described as follows: phospholipid biosynthesis inhibitors in animal cells, primary screen, cell-based, LOPAC library, screen 4 (AID 1347384; call rule not given here). Conditions: phospholipid biosynthesis inhibition screen, at 10 µM.
Assay [4] is described as follows: survival rescue of mitochondrial mutant cells in low glucose, primary screen, MELAS cybrids, Rieske KO mouse fibroblasts, CellTiter-Glo (AID 1508586).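 Also: z relative to plate mean and SD of compound and empty wells.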
Assay [5] addresses NAD(+) hydrolase SARM1 (Homo sapiens) (UniProt Q6SZW1). The assay can be described thus: SARM1 TIR NADase inhibitors, cell lysate, NAD-Glo luminescence (AID 1508614;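 active = compound whose remaining NAD level is above about 45 nM, limit read from the data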;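 also: higher remaining NAD means stronger inhibition of SARM1 NADase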). Conditions: SAM-TIR HEK293T lysate NADase, at 1 µM, stronger effect = higher value.
The target of assay [6] is Mitogen-activated protein kinase 7 (Homo sapiens) (UniProt Q13164). Put plainly: ERK5 transactivation activators in reporter cells, primary screen, cell-based, HTS (AID 1508626;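 active = luciferase signal above three times the same-plate solvent-only control wells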;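 also: luciferase driven by Gal4-ERK5 fusion binding five Gal4 sites before minimal TATA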). Conditions: HeLa Gal4-ERK5 transactivation, 18 h, at 5 µM, stronger effect = higher value.
Assay [7] can be described thus: viability rescue of complex I mutant cybrids, primary screen, cell-based, galactose medium, ATP luminescence (AID 1645843;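 active = z-score of at least 1.8 in each of two replicates, scored against plate mean and spread of sample wells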;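 also: positive z means more ATP and so rescue of galactose-driven cybrid death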). Conditions: complex I mutant cybrid cells, 72 h, stronger effect = higher value.
Assay [8] can be described thus: sensitizers of A549 cells to miR-34 induction, primary screen, imaging, A549 dox-inducible miR-34, nuclei and caspase counts (AID 1347080;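 active = compounds whose cell count with miR-34 switched on is under 0.7 times the count with it off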). Conditions: A549 miR-34 inducible, Hoechst nuclei count, 48 h.
The nature of assay [9]: LFS_MB_P medulloblastoma growth inhibition, cell-based, chromothripsis tumors, cisplatin or BGB combos (AID 1671449; in the data active = inhibition above about 80%;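 also: cells exposed for 96 hours; 0% = vehicle DMSO and 100% = killing by high DMSO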). Conditions: LFS_MB_P medulloblastoma cells.
The nature of assay [10]: HDN33 neuroblastoma growth inhibition, cell-based, chromothripsis tumors, cisplatin or BGB combos (AID 1671450; in the data active = inhibition above about 80%;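 also: cells exposed to compound for four days; 0% = vehicle DMSO and 100% = cell killing by high DMSO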). The conditions noted are these: HDN33 neuroblastoma cells, stronger effect = higher value.
A short description of assay [11]: ICB984 medulloblastoma cell growth inhibition, synergistic combos for chromothripsis tumors, cisplatin or BGB combos (AID 1671451; call rule not given here;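 also: cells exposed for 96 hours before readout; 0% = vehicle DMSO and 100% = killing by high DMSO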). Conditions: ICB984 medulloblastoma cells, drug combinations, stronger effect = higher value.
A short description of assay [12]: LFS_MB_1R medulloblastoma cell growth inhibition, synergistic combos for chromothripsis tumors, cisplatin or BGB combos (AID 1671452; in the data active = inhibition above about 80%;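 also: cells exposed for 96 hours before readout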). The conditions noted are these: LFS_MB_1R medulloblastoma cells, stronger effect = higher value.
The nature of assay [13]: HTB85 osteosarcoma cell growth inhibition, synergistic combos for chromothripsis tumors, BGB or cisplatin IC20 combos (AID 1671453; in the data active = inhibition above about 80%;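 also: cells exposed for 96 hours before readout; 0% = vehicle DMSO and 100% = high DMSO killing control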). The conditions noted are these: HTB85 osteosarcoma cells, drug combinations, stronger effect = higher value.
Assay [14] is described as follows: CRL2098 osteosarcoma cell growth inhibition, synergistic combos for chromothripsis tumors, BGB or cisplatin IC20 combos (AID 1671454; in the data active = inhibition above about 80%;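 also: cells exposed for 96 h before readout; 0% = vehicle DMSO and 100% = killing by high DMSO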). Conditions: CRL2098 osteosarcoma cells, drug combinations, stronger effect = higher value.
Assay [15] can be described thus: HD-MB03 medulloblastoma cell growth inhibition, synergistic combos for chromothripsis tumors, BGB or cisplatin IC20 combos (AID 1671455; in the data active = inhibition above about 83%;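 also: 0% = vehicle DMSO and 100% = high DMSO as cytotoxic control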). Conditions: HD-MB03 medulloblastoma cells, stronger effect = higher value.
The mark [16] stands for this setting: MELAS cybrid survival, CellTiter-Glo 48 h, stronger effect = higher value.
The mark [17] stands for this setting: Rieske KO mouse fibroblast survival, CellTiter-Glo 72 h.
The mark [18] stands for this setting: stronger effect = lower value, cell number ratio, induced over uninduced.
Setting [19] is: measured here: relative caspase fold change +Dox/-Dox.
Where [20] appears, read: measured here: total cells with miR-34 induction, stronger effect = lower value.
Setting [21] is: measured here: total cells without miR-34 induction.
The mark [22] stands for this setting: measured here: combination with BGB IC40, at 0.05 µM.

Structures are written as SMILES. Several values for one entry are separate records, joined by “and”; a condition that tells them apart may be missing. Equal values may be shown once. Results filed as inconclusive are left out. Activity calls are given as the source filed them.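 The calls were made as follows, unless noted: active = mean z-score across replicates of 1.96 or higher in either the MELAS or the Rieske mutant cell line; inactive = the rest.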

NAD(+) hydrolase SARM1 (Homo sapiens), sequence (Q6SZW1 whole entry, looked up, the tested form may be a part): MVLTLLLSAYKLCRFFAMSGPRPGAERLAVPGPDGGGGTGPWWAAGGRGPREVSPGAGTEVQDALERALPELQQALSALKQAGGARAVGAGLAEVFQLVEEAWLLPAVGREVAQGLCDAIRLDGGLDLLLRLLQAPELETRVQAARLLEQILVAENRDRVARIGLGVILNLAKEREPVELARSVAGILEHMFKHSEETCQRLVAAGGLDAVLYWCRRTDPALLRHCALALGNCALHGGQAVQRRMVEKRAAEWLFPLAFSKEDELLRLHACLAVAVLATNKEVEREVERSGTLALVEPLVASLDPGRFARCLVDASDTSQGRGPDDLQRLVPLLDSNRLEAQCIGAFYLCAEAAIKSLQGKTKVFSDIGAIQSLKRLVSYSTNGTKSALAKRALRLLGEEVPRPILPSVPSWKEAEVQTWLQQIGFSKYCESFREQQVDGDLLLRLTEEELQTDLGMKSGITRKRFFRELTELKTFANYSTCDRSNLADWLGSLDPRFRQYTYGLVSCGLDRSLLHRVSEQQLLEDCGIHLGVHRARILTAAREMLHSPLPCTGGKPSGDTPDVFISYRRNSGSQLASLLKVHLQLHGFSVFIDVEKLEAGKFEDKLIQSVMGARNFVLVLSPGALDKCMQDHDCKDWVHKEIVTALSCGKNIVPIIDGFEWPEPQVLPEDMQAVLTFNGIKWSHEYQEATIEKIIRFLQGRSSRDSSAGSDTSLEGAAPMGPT
Mitogen-activated protein kinase 7 (Homo sapiens), sequence (Q13164 whole entry, looked up, the tested form may be a part): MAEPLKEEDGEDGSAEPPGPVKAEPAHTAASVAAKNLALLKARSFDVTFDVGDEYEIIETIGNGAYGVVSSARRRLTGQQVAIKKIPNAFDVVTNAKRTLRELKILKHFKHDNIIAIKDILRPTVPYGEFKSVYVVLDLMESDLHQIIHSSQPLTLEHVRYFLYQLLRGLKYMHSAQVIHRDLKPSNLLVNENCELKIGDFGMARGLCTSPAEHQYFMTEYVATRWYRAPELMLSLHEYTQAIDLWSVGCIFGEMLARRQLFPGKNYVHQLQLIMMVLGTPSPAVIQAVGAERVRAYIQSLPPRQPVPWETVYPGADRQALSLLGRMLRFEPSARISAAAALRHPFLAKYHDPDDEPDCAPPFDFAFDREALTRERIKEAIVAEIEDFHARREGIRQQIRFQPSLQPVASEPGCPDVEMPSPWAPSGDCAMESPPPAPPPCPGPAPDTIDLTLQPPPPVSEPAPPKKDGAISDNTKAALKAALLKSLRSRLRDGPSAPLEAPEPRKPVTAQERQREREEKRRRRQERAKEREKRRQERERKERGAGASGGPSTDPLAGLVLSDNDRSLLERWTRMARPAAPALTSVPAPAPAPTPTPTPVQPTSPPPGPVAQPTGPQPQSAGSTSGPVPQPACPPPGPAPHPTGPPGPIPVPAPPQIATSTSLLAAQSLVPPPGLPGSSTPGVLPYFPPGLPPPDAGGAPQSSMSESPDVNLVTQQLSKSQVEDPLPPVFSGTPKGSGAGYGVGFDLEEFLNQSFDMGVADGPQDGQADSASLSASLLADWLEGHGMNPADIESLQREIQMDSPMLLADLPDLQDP

As to `CN(C)CCC=C1c2ccccc2C=Cc2ccccc21`, the outcome in [1], in assay [2] and in assay [3] was inactive. In addition, the z-score in assay [4] (setting [16]) is -1.05 (inactive) and 0.34 (inactive); in [4] (setting [17]), -0.783 and 0.18; in [7], -1.16 (inactive). For the same compound, in assay [5], the remaining NAD is 10 nM (inactive). Moreover, the luciferase signal in assay [6] was 52 AU (inactive).

On to `Cc1ccnc2c1NC(=O)c1cccnc1N2C1CC1`, for which the compound was called inactive in assay [1]. The fold change was 0.867 (inactive) and 0.916 (inactive) and 0.818 (inactive) in assay [8] (setting [18]); 1 and 1.53 and 1.78 in assay [8] (setting [19]). Further, the cell count in assay [8] (setting [20]) was 8040 and 8950 and 7970; in assay [8] (setting [21]), 9270 and 9770 and 9750. Besides, the z-score in assay [4] (setting [16]) is -0.331 (inactive) and -0.443 (inactive); in [4] (setting [17]) it was 0.346 and -0.451; in assay [7], 0.47 (inactive). In addition, the remaining NAD in assay [5] was 10 nM (inactive). Moreover, the inhibition in assay [9] (at 0.5 µM, stronger effect = higher value) was 65.5% (inactive); in assay [9] (measured here: combination with BGB IC20, at 0.005 µM), -14.8%; in assay [9] (measured here: combination with BGB IC40, at 0.005 µM), -23.6%; in assay [9] (setting [22]) it was -7.3%; in assay [9] (measured here: combination with cisplatin, at 0.5 µM, stronger effect = higher value) it was 96.2%; in assay [9] (measured here: combination with cisplatin, at 5 µM, stronger effect = higher value) it was -8.68%. For the same compound, the inhibition is -9.4% in [10] (BGB combo, at 5 µM); -11.8% (inactive) in [10] (at 0.5 µM); 24.4% in assay [10] (cisplatin combo, at 5 µM); -18.3% in assay [10] (measured here: with BGB IC20 combination, at 0.5 µM); 0.871% in assay [10] (measured here: with cisplatin IC20 combination, at 0.5 µM); -21.1% in assay [10] (single agent, at 5 µM). Besides, the inhibition in [11] (BGB IC20 combo, at 0.005 µM) was 7.31%; in [11] (BGB IC40 combo, at 0.005 µM), -7.13%; in assay [11] (BGB IC40 combo, at 0.05 µM), -20.9%; in [11] (at 0.5 µM), -20.4% (inactive); in assay [11] (cisplatin combo, at 0.05 µM) it was -24.3%; in assay [11] (cisplatin combo, at 0.5 µM), -22.4%. Further, the inhibition in [11] (cisplatin combo, at 5 µM) is -11%; in [11] (measured here: 5 uM single agent, at 5 µM), -28.4%; in assay [12] (at 0.5 µM) it was -9.83% (inactive); in [12] (setting [22]), -16.2%; in assay [12] (measured here: combination with cisplatin, at 0.5 µM) it was 15.1%; in assay [12] (measured here: combination with cisplatin, at 5 µM), 29.5%. The inhibition in assay [13] (at 0.5 µM) is -11.8% (inactive); in assay [13] (measured here: with BGB IC20, at 0.5 µM), -22.9%; in assay [13] (measured here: with BGB IC20, at 5 µM) it was 53.6%; in [13] (measured here: with cisplatin IC20, at 0.5 µM) it was -9.99%; in assay [13] (measured here: with cisplatin IC20, at 5 µM), -37.2%; in assay [13] (single agent, at 5 µM), -7.51%. Also, the inhibition was -33.2% (inactive) in assay [14] (at 0.5 µM); -9.42% in assay [14] (measured here: combination with BGB at IC20, at 0.5 µM); -39.8% in [14] (measured here: combination with cisplatin at IC20, at 0.5 µM); -18.2% (inactive) in [15] (at 0.5 µM); -13% in assay [15] (measured here: combo with BGB at IC20, at 0.5 µM); -23.9% in assay [15] (measured here: combo with cisplatin at IC20, at 0.5 µM).

As to `Nc1ccn([C@H]2CC[C@@H](CO)O2)c(=O)n1`, the result in assay [1] and in [3] was inactive. Also, the fold change is 1 (inactive) and 0.95 (inactive) and 0.852 (inactive) in assay [8] (setting [18]); 0.845 and 0.908 and 1.17 in assay [8] (setting [19]). Moreover, the cell count was 9380 and 8950 and 8540 in assay [8] (setting [20]); 9340 and 9420 and 10000 in assay [8] (setting [21]). For the same compound, the z-score is -0.041 (inactive) and 0.441 (inactive) in assay [4] (setting [16]); -0.157 and -0.525 in assay [4] (setting [17]); 0.025 (inactive) and 0.685 (inactive) in assay [7]. Besides, in [5], the remaining NAD was 10 nM (inactive).

As usually defined, the inhibition is the change of the read-out against control, counted positive when it falls.

Values taken from PubChem BioAssay.
